In paper PMC7862700, “An all-to-all approach to the identification of sequence-specific readers for epigenetic DNA modifications on cytosine” one finds binding signal data, which are given here for seven sequences.

What all share (experiment): DAPPL (digital affinity profiling via proximity ligation, sequencing); 10 mM Tris-HCl pH 7.5, 50 mM NaCl, 1 mM DTT, 4% glycerol, room temperature, 30 min; GST-TFs on glutathione beads, 16-mer random dsDNA library, 0.1% formaldehyde crosslink after washing; high values mean tight binding
Common to all, as to conditions: protein: recombinant; tags: N-terminal GST; dsDNA, one strand shown

Assay [1] has as its target T1, ERF (Homo sapiens, UniProt P50548 1-548).
T1 sequence: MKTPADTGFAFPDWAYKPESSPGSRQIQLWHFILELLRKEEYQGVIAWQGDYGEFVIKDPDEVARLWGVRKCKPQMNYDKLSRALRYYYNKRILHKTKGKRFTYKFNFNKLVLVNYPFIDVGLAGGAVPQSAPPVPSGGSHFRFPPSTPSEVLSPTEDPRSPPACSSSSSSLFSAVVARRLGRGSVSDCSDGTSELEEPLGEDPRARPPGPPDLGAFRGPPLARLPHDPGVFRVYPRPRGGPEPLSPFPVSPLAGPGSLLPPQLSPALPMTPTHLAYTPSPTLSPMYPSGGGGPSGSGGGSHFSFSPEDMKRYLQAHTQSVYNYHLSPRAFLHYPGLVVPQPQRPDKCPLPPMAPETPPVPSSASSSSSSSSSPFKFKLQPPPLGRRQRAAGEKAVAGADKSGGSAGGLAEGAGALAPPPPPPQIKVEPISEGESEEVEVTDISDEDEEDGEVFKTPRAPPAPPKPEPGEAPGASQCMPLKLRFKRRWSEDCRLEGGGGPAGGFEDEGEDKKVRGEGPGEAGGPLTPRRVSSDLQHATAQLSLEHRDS
The procedure, abridged: (§1)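 Sequencing on an Illumina NextSeq500 followed washing, crosslinking with 0.1% formaldehyde, proximity ligation (BsaI/T4 ligase, 1 h, 37 °C) and PCR amplification of pools that had been incubated for 30 min at room temperature with 200 nmole of a random double-stranded 16-mer DNA library in Tris/NaCl/DTT/glycerol buffer. Each pool held DNA-barcoded human transcription factors, expressed in yeast as GST fusions and captured on glutathione beads, plus a tag-only sample. Binding signal is a hexamer's read frequency for a factor divided by its frequency in the tag-only sample.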

Assay [2] has as its target T2, ETV3L (Homo sapiens, UniProt Q6ZN32 1-361).
T2 sequence: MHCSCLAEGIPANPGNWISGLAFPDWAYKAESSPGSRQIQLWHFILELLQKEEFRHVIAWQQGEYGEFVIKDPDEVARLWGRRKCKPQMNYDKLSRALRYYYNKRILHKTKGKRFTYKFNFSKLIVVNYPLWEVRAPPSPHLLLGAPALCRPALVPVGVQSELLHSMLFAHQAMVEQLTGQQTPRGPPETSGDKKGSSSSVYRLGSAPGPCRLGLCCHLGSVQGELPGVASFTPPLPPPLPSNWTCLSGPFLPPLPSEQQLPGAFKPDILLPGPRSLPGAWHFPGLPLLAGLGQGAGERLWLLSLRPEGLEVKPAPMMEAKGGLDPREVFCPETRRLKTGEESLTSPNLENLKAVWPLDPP
The procedure, abridged: as §1

For assay [3], the target named is T3, ETS2 (Homo sapiens, UniProt P15036 1-469).
T3 sequence: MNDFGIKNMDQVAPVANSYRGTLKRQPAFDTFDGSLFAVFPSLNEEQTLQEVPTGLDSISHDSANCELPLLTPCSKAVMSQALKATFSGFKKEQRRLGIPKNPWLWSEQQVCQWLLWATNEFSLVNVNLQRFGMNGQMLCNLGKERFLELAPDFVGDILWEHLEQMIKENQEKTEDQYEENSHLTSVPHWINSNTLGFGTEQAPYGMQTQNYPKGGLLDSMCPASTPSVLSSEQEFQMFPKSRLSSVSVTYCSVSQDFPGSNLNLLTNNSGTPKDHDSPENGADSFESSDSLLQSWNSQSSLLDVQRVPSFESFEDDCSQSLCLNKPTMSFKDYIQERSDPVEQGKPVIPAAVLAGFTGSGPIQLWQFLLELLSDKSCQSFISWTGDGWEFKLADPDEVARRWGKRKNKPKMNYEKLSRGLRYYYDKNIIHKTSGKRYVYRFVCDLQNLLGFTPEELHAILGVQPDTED
An outline of the steps: as §1

Assay [4] has as its target T4, SPDEF (Homo sapiens, UniProt O95238 1-335).
T4 sequence: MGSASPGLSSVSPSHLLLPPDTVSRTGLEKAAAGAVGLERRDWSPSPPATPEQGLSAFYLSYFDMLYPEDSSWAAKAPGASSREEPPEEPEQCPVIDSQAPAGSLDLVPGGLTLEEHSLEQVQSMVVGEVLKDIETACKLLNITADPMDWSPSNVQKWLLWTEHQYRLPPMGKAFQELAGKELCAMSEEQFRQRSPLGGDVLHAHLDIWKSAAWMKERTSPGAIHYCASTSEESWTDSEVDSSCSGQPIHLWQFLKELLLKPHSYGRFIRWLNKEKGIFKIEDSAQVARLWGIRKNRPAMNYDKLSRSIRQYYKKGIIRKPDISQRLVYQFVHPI
An outline of the steps: as §1

In assay [5] the target is T5, ETV7 (Homo sapiens, UniProt Q9Y603 1-341).
T5 sequence: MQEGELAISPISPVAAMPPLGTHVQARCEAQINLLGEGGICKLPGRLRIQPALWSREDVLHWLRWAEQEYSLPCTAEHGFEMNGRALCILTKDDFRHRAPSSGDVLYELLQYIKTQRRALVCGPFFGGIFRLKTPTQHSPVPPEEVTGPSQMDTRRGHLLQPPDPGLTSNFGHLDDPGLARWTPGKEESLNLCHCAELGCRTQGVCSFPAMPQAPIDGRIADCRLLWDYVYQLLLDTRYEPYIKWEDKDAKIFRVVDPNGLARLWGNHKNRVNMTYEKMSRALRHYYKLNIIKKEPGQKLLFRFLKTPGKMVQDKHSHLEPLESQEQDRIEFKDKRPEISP
The procedure, abridged:
as §1

Assay [6] has as its target T6, ELF5 (Homo sapiens, UniProt Q9UKW6-2 1-255).
T6 sequence: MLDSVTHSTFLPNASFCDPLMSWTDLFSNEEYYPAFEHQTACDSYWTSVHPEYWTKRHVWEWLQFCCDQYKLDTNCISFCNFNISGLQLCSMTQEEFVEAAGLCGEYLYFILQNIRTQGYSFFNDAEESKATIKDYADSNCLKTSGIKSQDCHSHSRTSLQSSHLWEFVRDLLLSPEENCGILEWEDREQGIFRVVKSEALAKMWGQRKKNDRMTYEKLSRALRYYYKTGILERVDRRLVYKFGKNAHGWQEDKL
The procedure, abridged:
as §1

Assay [7] has as its target T7, ETV3 (Homo sapiens, UniProt P41162-2 1-143).
T7 sequence: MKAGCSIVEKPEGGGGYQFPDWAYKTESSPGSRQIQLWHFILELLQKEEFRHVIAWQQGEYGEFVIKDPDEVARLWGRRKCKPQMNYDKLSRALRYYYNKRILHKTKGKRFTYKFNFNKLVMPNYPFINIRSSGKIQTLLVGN
The procedure, abridged:
as §1

The target of assay [8] is ETV6 (Homo sapiens, UniProt P41212 1-452). An outline of the steps:
as §1

Chain of ETV6 (P41212 whole entry): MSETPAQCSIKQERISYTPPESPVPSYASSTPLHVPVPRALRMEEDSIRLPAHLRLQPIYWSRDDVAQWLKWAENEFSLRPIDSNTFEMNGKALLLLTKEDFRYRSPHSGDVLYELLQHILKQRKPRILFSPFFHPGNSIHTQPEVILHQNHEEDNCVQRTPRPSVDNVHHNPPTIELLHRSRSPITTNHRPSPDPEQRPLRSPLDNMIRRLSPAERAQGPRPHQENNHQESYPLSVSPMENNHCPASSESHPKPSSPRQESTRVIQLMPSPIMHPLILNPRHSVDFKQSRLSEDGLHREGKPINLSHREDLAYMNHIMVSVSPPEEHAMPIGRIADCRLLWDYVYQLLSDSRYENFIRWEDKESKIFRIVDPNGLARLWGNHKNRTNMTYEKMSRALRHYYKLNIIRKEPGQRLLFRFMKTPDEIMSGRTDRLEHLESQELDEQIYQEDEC

Turning to CGTATC, the binding signal was 1.15 fold enrichment (6-mer frequency, TF over GST control) in assay [1]; 1.24 fold enrichment (6-mer frequency, TF over GST control) in assay [2]; 1.11 fold enrichment (6-mer frequency, TF over GST control) in assay [3]; 1.57 fold enrichment (6-mer frequency, TF over GST control) in assay [4]; 1.1 fold enrichment (6-mer frequency, TF over GST control) in assay [5]; 1.19 fold enrichment (6-mer frequency, TF over GST control) in assay [6]. The binding signal in assay [7] is 1.28 fold enrichment (6-mer frequency, TF over GST control); in assay [8], 1.09 fold enrichment (6-mer frequency, TF over GST control).
Regarding CCTCTT, the binding signal in assay [1] is 1.59 fold enrichment (6-mer frequency, TF over GST control); in assay [2] it was 1.71 fold enrichment (6-mer frequency, TF over GST control); in assay [3], 1.56 fold enrichment (6-mer frequency, TF over GST control); in assay [4], 1.57 fold enrichment (6-mer frequency, TF over GST control); in assay [5], 1.51 fold enrichment (6-mer frequency, TF over GST control); in assay [6] it was 1.75 fold enrichment (6-mer frequency, TF over GST control). Also, the binding signal in assay [7] is 1.67 fold enrichment (6-mer frequency, TF over GST control); in assay [8], 1.68 fold enrichment (6-mer frequency, TF over GST control).
With CGCCGA, the binding signal in assay [1] is 1.34 fold enrichment (6-mer frequency, TF over GST control); in assay [2], 1.21 fold enrichment (6-mer frequency, TF over GST control); in assay [3] it was 1.22 fold enrichment (6-mer frequency, TF over GST control); in assay [4] it was 1.15 fold enrichment (6-mer frequency, TF over GST control); in assay [5], 1.05 fold enrichment (6-mer frequency, TF over GST control); in assay [6] it was 1.1 fold enrichment (6-mer frequency, TF over GST control). The binding signal in assay [7] was 1.16 fold enrichment (6-mer frequency, TF over GST control); in assay [8], 1.16 fold enrichment (6-mer frequency, TF over GST control).
With GTTTAT, the binding signal was 1.17 fold enrichment (6-mer frequency, TF over GST control) in assay [1]; 1.26 fold enrichment (6-mer frequency, TF over GST control) in assay [2]; 1.1 fold enrichment (6-mer frequency, TF over GST control) in assay [3]; 1.11 fold enrichment (6-mer frequency, TF over GST control) in assay [4]; 1.19 fold enrichment (6-mer frequency, TF over GST control) in assay [5]; 1.14 fold enrichment (6-mer frequency, TF over GST control) in assay [6]. Also, the binding signal in assay [7] is 1.1 fold enrichment (6-mer frequency, TF over GST control); in assay [8] it was 1.18 fold enrichment (6-mer frequency, TF over GST control).
For AAGTAG, the binding signal in assay [1] was 1.22 fold enrichment (6-mer frequency, TF over GST control); in assay [2], 1.16 fold enrichment (6-mer frequency, TF over GST control); in assay [3], 1.31 fold enrichment (6-mer frequency, TF over GST control); in assay [4] it was 1.07 fold enrichment (6-mer frequency, TF over GST control); in assay [5], 1.23 fold enrichment (6-mer frequency, TF over GST control); in assay [6], 1.28 fold enrichment (6-mer frequency, TF over GST control). Moreover, the binding signal in assay [7] was 1.26 fold enrichment (6-mer frequency, TF over GST control); in assay [8] it was 1.28 fold enrichment (6-mer frequency, TF over GST control).
For the sequence CCAACG, the binding signal in assay [1] is 1.29 fold enrichment (6-mer frequency, TF over GST control); in assay [2] it was 1.1 fold enrichment (6-mer frequency, TF over GST control); in assay [3] it was 1.08 fold enrichment (6-mer frequency, TF over GST control); in assay [4], 1.13 fold enrichment (6-mer frequency, TF over GST control); in assay [5], 1.13 fold enrichment (6-mer frequency, TF over GST control); in assay [6], 1.1 fold enrichment (6-mer frequency, TF over GST control). For the same sequence, the binding signal in assay [7] is 1.09 fold enrichment (6-mer frequency, TF over GST control); in assay [8], 1.22 fold enrichment (6-mer frequency, TF over GST control).
With CCGGCC, the binding signal is 1.06 fold enrichment (6-mer frequency, TF over GST control) in assay [1]; 1.19 fold enrichment (6-mer frequency, TF over GST control) in assay [2]; 1.05 fold enrichment (6-mer frequency, TF over GST control) in assay [3]; 1.38 fold enrichment (6-mer frequency, TF over GST control) in assay [4]; 1.16 fold enrichment (6-mer frequency, TF over GST control) in assay [5]; 1.22 fold enrichment (6-mer frequency, TF over GST control) in assay [6]. In addition, the binding signal is 1.24 fold enrichment (6-mer frequency, TF over GST control) in assay [7] and 1.11 fold enrichment (6-mer frequency, TF over GST control) in assay [8].
